Test results reported in PubChem BioAssay (NCI).
The panel holds about 79,000 compounds, 15% with a hit somewhere; the sample as a whole holds those more often. Calls of active or inactive are those of the source. Cut-off read from the data, not from the text of the source: active = growth inhibition above about 70%; inactive = the rest.

Assays:
[1] = NCI Yeast Anticancer Drug Screen. Data for the rad52 strain (AID 147);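 note: 0% = growth of vehicle-treated control cultures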; conditions: S. cerevisiae rad52 mutant growth inhibition, hits give high values
Outline: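 Growth of repair-deficient yeast cells was compared between compound-treated and vehicle-treated cultures to give percent inhibition.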

[2] = NCI Yeast Anticancer Drug Screen. Data for the wt1 strain (AID 149);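 note: 0% = growth of vehicle-treated wt1 cultures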; conditions: S. cerevisiae wt1 strain (SPY 50644) growth inhibition, hits give high values
Outline: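 wt1 yeast, compound-treated; % growth inhibition vs vehicle control.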

[3] = NCI Yeast Anticancer Drug Screen. Data for the rad50EPP+ strain (AID 151);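 note: 0% = growth of vehicle-treated control cultures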; conditions: S. cerevisiae rad50 mutant strain, hits give high values
Outline: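 Measured: growth inhibition of rad50EPP+ yeast. Reference: vehicle-treated controls. Screen uses strains with defined genetic alterations in DNA damage repair or cell cycle control.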

[4] = NCI Yeast Anticancer Drug Screen. Data for the mgt1 strain (AID 153); conditions: S. cerevisiae mgt1 mutant growth inhibition, hits give high values
Outline: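 Compounds were applied to mgt1 mutant yeast, and growth was then compared against vehicle-treated control cultures to give percent inhibition.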

[5] = NCI Yeast Anticancer Drug Screen. Data for the rad50 strain (AID 155);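 note: 0% = growth of vehicle-only cultures of the same strain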; conditions: S. cerevisiae rad50 strain growth inhibition, hits give high values
Outline: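 Genetically altered yeast (DNA repair pathway); compound treatment; growth inhibition vs vehicle ctrl.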

[6] = NCI Yeast Anticancer Drug Screen. Data for the mec2-1 strain (AID 157); conditions: S. cerevisiae mec2-1 strain, hits give high values
Outline: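 Compounds were applied to mec2-1 yeast cells. Their growth was then compared with that of vehicle-treated cultures to give growth inhibition.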

[7] = NCI Yeast Anticancer Drug Screen. Data for the rad14 strain (AID 159);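 note: 0% = growth of vehicle-treated control cultures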; conditions: S. cerevisiae rad14 strain growth inhibition, hits give high values
Outline: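 Test compounds were applied to a repair-deficient yeast strain. Its growth was then compared with that of cultures given vehicle alone, and inhibition was expressed relative to those controls.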

[8] = NCI Yeast Anticancer Drug Screen. Data for the sgs1 mgt1 strain (AID 161);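 note: 0% = growth of cultures given vehicle only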; conditions: S. cerevisiae sgs1 mgt1 strain, hits give high values
Outline: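 Compounds are added to genetically altered yeast, and growth is compared with cultures given vehicle alone to give percent inhibition.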

[9] = NCI Yeast Anticancer Drug Screen. Data for the cln2 rad14 strain (AID 165);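 note: 0% = growth equal to vehicle treated cultures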; conditions: S. cerevisiae cln2 rad14 strain, hits give high values
Outline: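 Strain: cln2 rad14 yeast, altered in cell cycle control and DNA damage repair. Read-out: growth inhibition vs vehicle.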

[10] = NCI Yeast Anticancer Drug Screen. Data for the bub3 strain (AID 167); conditions: S. cerevisiae bub3 mutant strain, hits give high values
Outline: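 Yeast carrying a defined mutation is treated with each compound, and growth is compared with that of vehicle-exposed cells to give inhibition.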

[11] = NCI Yeast Anticancer Drug Screen. Data for the wt2 strain (AID 169);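 note: 0% = growth of vehicle-treated yeast cultures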; conditions: S. cerevisiae wt2 strain growth inhibition, hits give high values
Outline: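 Growth of compound-treated yeast is measured and expressed as inhibition relative to vehicle-only controls.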

[12] = NCI Yeast Anticancer Drug Screen. Data for the mlh1 strain (AID 171);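 note: 0% = growth of vehicle-treated control cultures of the same strain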; conditions: S. cerevisiae mlh1 strain growth inhibition, hits give high values
Outline: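 Test agents were incubated with yeast bearing a defined DNA damage repair or cell cycle control alteration; values are growth inhibition normalised to vehicle-treated cultures.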

[13] = NCI Yeast Anticancer Drug Screen. Data for the sgs1 strain (AID 173);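 note: 0% = growth of vehicle-only control cultures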; conditions: S. cerevisiae sgs1 mutant, hits give high values
Outline: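 Strain with an altered DNA repair or cell cycle pathway exposed to compound. Growth then measured. Value = inhibition versus vehicle control.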

[14] = NCI Yeast Anticancer Drug Screen. Data for the mlh1 rad18 strain (AID 175); conditions: S. cerevisiae mlh1 rad18 strain growth inhibition, hits give high values
Outline: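 A repair-deficient yeast strain is exposed to test compound, and growth is scored relative to vehicle-treated controls.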

[15] = NCI Yeast Anticancer Drug Screen. Data for the rad18 strain (AID 177); conditions: S. cerevisiae rad18 mutant growth inhibition, hits give high values
Outline: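 DNA-repair-defective yeast; compound treatment; growth inhibition scored against vehicle.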

[16] = at 5.0 µM (retest, dose inferred, filed as 0.5)
[17] = at 50.0 µM (retest, dose inferred, filed as 5.0)

Measured: growth inhibition

O=C1C(=O)N(c2ccccc2)[C@@]2(c3ccccc3)C(=Nc3ccccc3)OC(c3ccccc3)=C12
active: [3]; at 100.0 µM 84% | [4]; at 11.0 µM 80% | [4]; at 33.0 µM 94% | [4]; at 100.0 µM 97% | [8]; [17] 96% | [11]; at 11.0 µM 72% | [11]; at 33.0 µM 93% | [11]; at 100.0 µM 96% | [12]; at 33.0 µM 93% | [12]; at 100.0 µM 95% | [13]; at 11.0 µM 74% | [13]; at 33.0 µM 93% | [13]; at 100.0 µM 96%
inactive: [1]; at 1.2 µM 0% | [1]; at 3.7 µM 0% | [1]; at 11.0 µM 3% | [1]; at 33.0 µM 4% | [1]; at 100.0 µM 40% | [2]; at 1.2 µM -2% | [2]; at 3.7 µM -1% | [2]; at 11.0 µM -1% | [2]; at 33.0 µM 2% | [2]; at 100.0 µM 31% | [3]; at 1.2 µM -3% | [3]; at 3.7 µM -1% | [3]; at 11.0 µM 2% | [3]; at 33.0 µM 31% | [4]; at 1.2 µM -3% | [4]; at 3.7 µM -1% | [5]; at 1.2 µM -1% | [5]; at 3.7 µM -2% | [5]; [16] 0% | [5]; at 11.0 µM 0% | [5]; at 33.0 µM 3% | [5]; [17] 4% | [5]; at 50.0 µM 21.6% | [5]; at 100.0 µM 36% | [6]; at 1.2 µM -2% | [6]; at 3.7 µM -1% | [6]; [16] -30% | [6]; at 11.0 µM 0% | [6]; at 33.0 µM 6% | [6]; [17] 45% | [6]; at 50.0 µM 10.5% | [6]; at 100.0 µM 41% | [7]; at 1.2 µM -1% | [7]; at 3.7 µM 1% | [7]; at 11.0 µM 3% | [7]; at 33.0 µM 8% | [7]; at 100.0 µM 57% | [8]; [16] 49% | [8]; at 50.0 µM 52% | [9]; [16] -1% | [9]; [17] 21% | [9]; at 50.0 µM 32.9% | [10]; at 1.2 µM -1% | [10]; at 3.7 µM -6% | [10]; [16] -5% | [10]; at 11.0 µM -5% | [10]; at 33.0 µM -5% | [10]; [17] 9% | [10]; at 50.0 µM 4.75% | [10]; at 100.0 µM 20% | [11]; at 1.2 µM -3% | [11]; at 3.7 µM -5% | [12]; at 1.2 µM -3% | [12]; at 3.7 µM -4% | [12]; at 11.0 µM 62% | [13]; at 1.2 µM -3% | [13]; at 3.7 µM 2% | [14]; [16] 1% | [14]; [17] -8% | [14]; at 50.0 µM 40.1% | [15]; at 1.2 µM -3% | [15]; at 3.7 µM 0% | [15]; at 11.0 µM 2% | [15]; at 33.0 µM 4% | [15]; at 100.0 µM 30%
